# Biological target: SLC2A3
# Assay: pooled miR-30 sensor sort-seq; sequence = guide strand
# Conditions: shRNA
# Also: reference of the scale not given here.
row,Sequence,sensor-assay potency score (higher = more potent)
1,TTACACAGTCCCATAAAGCAGC,-0.688
2,TCTGCTTAGCATTCTCCTCTTC,0.0393
3,TAGGATAGCAGGAAGGATGGTA,0.643
4,TTCCAGATCTATCTGCACCGTG,0.283
5,TTGTAGGATAGCAGGAAGGATG,-1.65
6,TTCTTTTCTGTTAATGAGCAAA,-1.47
7,TTATGATCTTCTCAGGAGCATT,-1.71
8,TTGACGAAGAGTCCGACGGAAA,-1.44
9,TAGCTACTTTACACAGTCCCAT,-0.496
10,TTTGAAGAAGGTAAAAGCCAAG,-1.07
11,TTATCCTTTAATAACAAAGAAA,-1.62
12,TTAGCTACTTTACACAGTCCCA,-1.12

# Biological target: SLC2A7
# Assay: as above
# Conditions: shRNA
row,Sequence,sensor-assay potency score (higher = more potent)
1,TTTATCTCCACAAATGTTTTGC,0.129
2,TAGTTGATCGCATTGATGCCCG,-0.411
3,TCTGCCGCAGCTATCAACCAGC,-0.668
4,TGACTTGAAGACCTTGTGCGGC,-0.691
5,TTACATATTGGGAGTGAGCGGC,-0.256
6,TAAATCGCAGTGAGGAGGCAGA,-0.695
7,TTGAAGACCTTGTGCGGCGTGT,-0.139
8,TTCATCTCCTTTCTGAATCAGG,-0.693
9,TTCTGAATCAGGGAGTAGCGGG,-1.43
10,TTTCGTTGTAAAATGACTTGAA,0.429
11,TAGTAGTTGATCGCATTGATGC,-1.14
12,TTTCTCTTGGCAAAAATGCGGT,-0.876
